FXIa mix inh – inhibitors of human coagulation factor XIa, pooled mixtures | inhibition, % at 5 µM | hit rate 0.19% among 62,000 | purified FXIa, fluorogenic substrate | P03951;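 also: each value is inhibition by a whole ten-compound pool holding the compound; 0% = enzyme with no mixture and 100% = wells lacking enzyme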
Target sequence (P03951 19-387 limits assumed): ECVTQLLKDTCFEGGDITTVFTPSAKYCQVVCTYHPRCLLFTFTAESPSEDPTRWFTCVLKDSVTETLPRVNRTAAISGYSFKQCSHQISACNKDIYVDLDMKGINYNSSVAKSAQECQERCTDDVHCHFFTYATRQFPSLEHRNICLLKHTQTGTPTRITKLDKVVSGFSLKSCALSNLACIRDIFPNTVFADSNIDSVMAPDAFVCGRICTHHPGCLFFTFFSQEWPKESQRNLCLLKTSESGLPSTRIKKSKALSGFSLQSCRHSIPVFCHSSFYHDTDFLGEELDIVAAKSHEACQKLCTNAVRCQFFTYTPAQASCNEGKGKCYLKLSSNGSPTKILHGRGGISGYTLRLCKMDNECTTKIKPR
Target sequence (P03951 388-625 limits assumed): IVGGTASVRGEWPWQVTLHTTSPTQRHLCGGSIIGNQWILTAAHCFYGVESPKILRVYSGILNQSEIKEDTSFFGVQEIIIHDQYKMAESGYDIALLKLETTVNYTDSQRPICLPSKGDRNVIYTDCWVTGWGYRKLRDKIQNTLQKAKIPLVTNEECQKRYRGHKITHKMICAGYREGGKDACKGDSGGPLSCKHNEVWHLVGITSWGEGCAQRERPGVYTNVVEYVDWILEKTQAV
M1 ag – agonists of M1 muscarinic receptor; CHO-M1 cells, Fluo-4 calcium fluorescence, agonist mode; stronger effect = higher value; B-score at 10 µM; hit rate 3% among 64,000; AID 626;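 active = fluorescence rise, raw or as B-score row- and column-corrected plate score, outside the 99.7% band of its plate's samples, either direction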
hDAT+cocaine – changed human dopamine transporter uptake under cocaine IC80; Q01959; LLC-PK1 hDAT cells, [14C]-dopamine uptake with cocaine IC80; actives deviate in either direction; B-score at 10 µM; hit rate 1.3% among 110,000;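 active = Z score or B-score, a plate-position-corrected score, falls beyond the plate's 99.7% confidence bounds, in either direction; inactive = both scores lie inside the 99.7% bounds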;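 also: scored against the spread of the other compound wells on the same plate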
D1 allo mod – allosteric modulators of human D1 dopamine receptor. P21728. HEK293 D1, CRE-luciferase, dopamine EC30 potentiation; actives deviate in either direction. B-score at 10 µM. hit rate 5.9% among 58,000;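 active = luminescence count or its row- and column-corrected plate score outside the 99.7% band of the plate's sample wells, on either side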
M1 antagonist – M1 muscarinic receptor (rat) antagonism; CHO-M1 cells, Fluo-4 calcium, ACh EC80 antagonist mode; stronger effect = lower value; B-score at 10 µM; hit rate 3.4% among 64,000; AID 628;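 active = calcium fluorescence response, raw or row-and-column corrected B-score, differing from the plate sample mean either way at a set confidence level, mostly lower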
FXIIa inh mix – inhibitors of human coagulation factor XIIa, pooled mixtures. inhibition, % at 5 µM. purified FXIIa, fluorogenic substrate. P00748. hit rate 0.2% among 62,000;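 also: 0% = enzyme without compound and 100% = no enzyme blank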
D1 mod confirm – D1 receptor (human) allosteric modulation, confirmed; shares compounds with D1 allo mod; HEK293 D1 CRE-luciferase, dopamine EC30 potentiation; stronger effect = higher value; hit rate 88% among 2,200; AID 642; luminescence at 10 µM;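 active = luminescence in either of two replicates above the same-plate mean plus 3 SD of the low-dose dopamine control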
D1 ag no DA – activates D1 CRE-luciferase signal without dopamine present; shares compounds with D1 allo mod; hit rate 0.8% among 1,900; HEK293 D1 CRE-luciferase, luminescence, no dopamine; stronger effect = higher value; luminescence at 10 µM; in the data active = luminescence above about 3900
Isoprot counter – alters isoproterenol CRE-luciferase response in HEK293 cells; hit rate 63% among 2,200; calls only at 10 µM; shares compounds with D1 allo mod; HEK293 D1 CRE-luciferase, isoproterenol EC30 counter-screen;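 active = luminescence in either replicate above plate mean of wells with a partly effective reference agonist dose plus 3 SD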;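 also: isoproterenol raises cAMP through native beta-adrenoceptor Gs so signal bypasses D1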
* marks the source's active call; other numbers are inactive results; i = inactive; · = no result shown; + = active, no number. Compounds with a hit are over-represented: about 7.4% of the library has one in this group of screens. Rule as the data show it, unless noted: active = inhibition above about 20% (passing the limit was not always enough); inactive = the rest.

SMILES | FXIa mix inh | M1 ag | hDAT+cocaine | D1 allo mod | M1 antagonist | FXIIa inh mix | D1 mod confirm | D1 ag no DA | Isoprot counter
COc1ccc(CNc2oc(-c3ccccc3)nc2C#N)cc1 | 0.3 | -1.69 | -0.818 | 10.4* | 0.835 | -0.4 | 18596* | 1724 | +
CCn1c(SCc2cccnc2)nc2c1c(=O)n(C)c(=O)n2C | -10.1 | 0.021 | 1.12 | 4.97* | 1.15 | 7.6 | 5832* | 1320 | i
c1ccc(Oc2nc(Oc3ccccc3)nc(N3CCOCC3)n2)cc1 | 6.6 | -0.999 | -0.00158 | 3.75* | -0.43 | 9.8 | 6884* | · | +
COC(=O)c1sccc1NC(=O)Cn1nnc(-c2ccc(C)cc2)n1 | 8.1 | 1.22 | -0.665 | 2.42* | 0.461 | 2.0 | 4304 | 1332 | i
Cn1c(N2CCCC2)nc2c1c(=O)n(Cc1ccc(F)cc1)c(=O)n2C | 7.3 | 0.225 | 0.665 | 4.46* | 0.844 | 7.9 | 12452* | 1616 | +
CSC1=NCCN1C(=O)Cc1cccs1 | 3.0 | 0.153 | -0.904 | 9.8* | -0.9 | 7.2 | 7652* | 1576 | i
CCOC(=O)c1sc(NCC2CCCO2)nc1C (configuration not stated) | 7.7 | 1.06 | 0.477 | 1.3 | -0.215 | 2.2 | · | · | ·
COc1ccc(-c2c3c(=O)n(C)c(=O)n(C)c3cn2-c2cc(OC)ccc2OC)cc1 | 5.2 | -0.972 | 2.09 | 6.01* | -1.56 | -2.2 | 8244* | 1200 | +
Cc1ccc(C(=O)N2CCN(c3ccc(C(F)(F)F)cn3)CC2)c(C)c1 | · | · | -0.0354 | · | · | · | · | · | ·
CCOC(=O)c1ccc(NC(=O)C2CCCO2)cc1 (configuration not stated) | 7.4 | 0.504 | 0.111 | 23* | 0.28 | 6.4 | 6456 | 1748 | i
Fc1ccc(-c2nn3c(C4COc5ccccc5O4)nnc3s2)cc1 (configuration not stated) | 8.4 | 0.806 | · | 3.84* | 0.29 | 4.2 | 14388* | 1980 | +
CC(=O)Nc1ccc(S(=O)(=O)N2CCC(c3nc4ccc(C)cc4[nH]3)CC2)cc1 | 2.2 | -0.239 | 0.552 | · | 1.06 | 0.2 | · | · | ·
CCC(=O)n1nc(-c2ccco2)nc1N | -3.5 | -0.203 | 0.475 | 15.1* | 1.01 | 0.4 | 6080* | 1652 | i
Cc1cc(C)cc(NC(=O)CSc2nnc(-c3ccccc3Br)o2)c1 | 6.1 | -0.559 | -0.168 | -0.213 | 0.463 | 1.3 | · | · | ·
COc1ccc(-c2cc(C(F)(F)F)nc(SCC(=O)N3CCOCC3)n2)cc1OC | -0.4 | 1.92 | -0.0108 | 22.9* | -0.753 | -3.2 | 16556* | 1792 | +
CCOC(=O)c1cc(-c2ccccc2)sc1NC(=O)c1ccc(OC)cc1 | · | · | -0.165 | · | · | · | · | · | ·
CC(C)Nc1nc(NC(C)C)nc(C(=O)OCCO)n1 | · | · | 0.51 | · | · | · | · | · | ·
O=C(Nc1cccnc1)c1ccc(S(=O)(=O)N2CCCCCC2)cc1 | · | · | 1.19 | · | · | · | · | · | ·
Cc1c(F)cccc1NC(=O)CCC(=O)O | 1.1 | -0.67 | -0.175 | 0.549 | 0.127 | 4.3 | · | · | ·
O=C(c1ccccc1)c1cccn1CC(=O)N1CCN(C2CCCCC2)CC1 | 5.1 | -0.0191 | -0.225 | 0.601 | -0.211 | -15.0 | · | · | ·
COc1cc(OC)c(-c2nn3c(C4CCCCC4)nnc3s2)cc1OC | 1.9 | 0.0409 | 1.77 | 5.17* | -0.377 | -19.9 | 10724* | 1788 | +
COc1cccc(N2CCN(C(c3ccccn3)c3nnnn3C(C)(C)C)CC2)c1 (configuration not stated) | · | · | -0.82 | · | · | · | · | · | ·
COc1cccc(-c2nnc3sc(C4CCCCC4)nn23)c1 | 5.1 | -0.512 | -8.26* | 5.46* | 1.03 | 9.2 | 12024* | 1460 | +
CSc1nc(N2CCOCC2)c2c3c(sc2n1)CCCC3 | 5.1 | -0.957 | -0.141 | 10.9* | -0.512 | -18.4 | 11612* | 1664 | +
COC(=O)COc1nsnc1N1CCOCC1 | 0.6 | -0.0148 | 0.619 | 2.3* | -0.515 | 5.5 | 6088* | · | i
SMILES | FXIa mix inh | M1 ag | hDAT+cocaine | D1 allo mod | M1 antagonist | FXIIa inh mix | D1 mod confirm | D1 ag no DA | Isoprot counter
O=C(O)c1cccc(NCc2cccnc2)c1 | · | · | -0.547 | · | · | · | · | · | ·
N#Cc1c(NC(=O)CSc2nnc(-c3ccncc3)n2CC2CCCO2)sc2c1CCCC2 (configuration not stated) | 10.3 | 0.00768 | 2.55 | 1.95 | -0.329 | -3.4 | · | · | ·
CCOC(=O)N1CCN(C(=O)c2ccc3c(c2)NC(=O)C(N2CCOCC2)S3)CC1 (configuration not stated) | -12.2 | 0.441 | · | -0.259 | -0.0225 | 8.6 | · | · | ·
CCOC(=O)CN(C(=O)CSc1nnc(-c2ccc(OC)c(OC)c2)o1)c1ccc(F)cc1 | -0.6 | -0.841 | 0.0251 | 3.06* | -0.0862 | 9.2 | 8044* | 1456 | i
CC1(C)Cc2c(c(-c3ccco3)nc3n[nH]c(N)c23)CO1 | 6.4 | -0.279 | -0.147 | 11.4* | -0.0946 | 0.9 | 17288* | 1464 | +
COc1ccc(Nc2nc(Nc3ccc(OC)cc3)nc(SC3=NCCS3)n2)cc1 | · | · | 0.847 | · | · | · | · | · | ·
COc1cc2cc(C)c(SCC(=O)N3CCOCC3)nc2cc1OC | 1.3 | 1.08 | 1.54 | 5.74* | -0.107 | 1.2 | 10104* | 1624 | +
Fc1cccc(Nc2cc(-n3cccn3)ncn2)c1 | 6.3 | -0.0403 | 0.468 | 8.48* | -0.744 | 0.5 | 8308* | 1684 | +
CSc1nccc(Nc2ccccc2)c1C#N | 2.2 | -0.244 | 0.0331 | · | -0.00214 | 3.2 | · | · | ·
CC(C#N)On1c(SC(C)C#N)nc2ccccc2c1=O (configuration not stated) | 7.0 | 0.3 | -1.23 | 4.18* | 0.366 | 2.7 | 11488* | · | i
Fc1ccc(-c2nnc3sc(C4COc5ccccc5O4)nn23)cc1 (configuration not stated) | 6.7 | -0.0181 | -0.561 | 1.13 | -0.939 | 1.1 | · | · | ·
COc1ccc(CCNC(=O)c2cccnc2)cc1OC | -8.8 | · | 0.0993 | 3.42* | · | 0.0 | 6704 | 1660 | i
O=c1c(Cc2ccccc2)c(O)nc2n1CCCS2 | · | · | 0.894 | · | · | · | · | · | ·
CCN1CCN(c2ncnc3c2oc2nc(C(C)C)c4c(c23)CCC4)CC1 | -2.7 | -0.0183 | · | · | -0.48 | 3.9 | · | · | ·
O=C(/C=C/c1c(Cl)cccc1Cl)n1cccn1 | · | · | -0.0363 | · | · | · | · | · | ·
CCOC(=O)N1CCC(NC(=O)CCc2c(C)nc3nc(C)nn3c2C)CC1 | 3.3 | -0.269 | · | · | -0.0561 | -16.3 | · | · | ·
CCC(=O)Nc1ccc(C(=O)Cn2nc(C(=O)O)c3ccccc3c2=O)cc1 | -5.4 | -0.108 | · | 1.42 | 1.2 | 2.6 | · | · | ·
NC1=NC(c2cn(-c3ccccc3)nc2-c2cccs2)n2c(nc3ccccc32)N1 (configuration not stated) | 5.5 | -0.359 | · | 4.26* | -0.298 | -2.8 | 7380* | 1336 | i
CCCC1(C(=O)OCC)NC(c2ccc(N(C)C)cc2)C2C(=O)N(c3ccc(OCC)cc3)C(=O)C21 (configuration not stated) | -4.0 | 0.179 | -0.333 | 2.92* | 0.985 | 7.1 | 4600 | 1488 | i
C=CCn1c(N2CCCCCC2)nc2c1c(=O)[nH]c(=O)n2C | · | -0.141 | -0.7 | 6.42* | -0.534 | · | 12744* | 1604 | +

Bioassay records as filed in PubChem.
